The panel holds about 83,000 compounds, 20% with a hit somewhere; the sample as a whole holds those more often.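 Single-dose data. Exposure time 48 hours. Values below 10 considered active.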 The source made the active and inactive calls.
Each compound was assayed on HCT-15 colon (assay: NCI-60 one-dose screen, 48 h (100 = growth as untreated, 0 = no growth, -100 = all killed)). Details: 10 µM unless noted.
Protocol: Growth inhibition of the HCT-15 human tumor cell line is measured as a screen for anti-cancer activity. Cells are grown in 96 well plates and exposed to the test compound for 48 hours. Compounds are tested at a single concentration, which is 10^-5 M for most compounds. The reported endpoint is percent growth (GI% or GIPRCNT), where numbers from 0 - 100% represent growth inhibition, and numbers from -100% - 0 represent cell death. For example, a value of 40 represents 60% growth inhibition. A value of 0 means no net growth occurred over the course of the experiment. A value of -40 indicates 40% of cells at the beginning of the experiment died by the end of the experiment. A value of -100 means all cells are dead at the end of the experiment.
NCI-60 Human Tumor Cell Lines Screen was performed using the standard one-dose NCI protocol, which is described in more detail at https://dtp.cancer.gov/discovery_development/nci-60/default.htm.
Compounds with GIPRCNT values below 10 were considered active. Activity score was based on GIPRCNT using the following formula: […]
Score is 0 for GIPRCNT values of 100 or above, 50 for GIPRCNT values of 0, and 100 for GIPRCNT values of -100.

Question: With `O=C(NS(=O)(=O)c1ccccc1)n1cc(-c2ccncc2)c(-c2cc(O)cc(Cl)c2)n1` as the compound, how does the growth read?
Answer: The growth was 95.9% (inactive).

Question: `O=C(COc1ccc(/C=C2\Oc3ccccc3C2=O)cc1)Nc1nccs1` was tested. Which growth did it give?
Answer: Its growth is 104% (inactive).

Question: How did the growth turn out when `Cn1cc(-c2ccc3c(Nc4cccc(NC(=O)Nc5cccc(F)c5)c4)ncnc3c2)cn1` was run?
Answer: Its growth is 37.8% (inactive).

Question: With `C=C(c1ccc(OC)c(/C=C/C(=O)c2cc(OC)c(OC)c(OC)c2)c1)c1cc(OC)c(OC)c(OC)c1` as the compound, how does the growth read?
Answer: Its growth is -21.6% (active).

Question: For `COc1cc2c(c(OC)c1OC)CCC(c1cccc(C(=O)Nc3ccccc3Br)c1)O2` (stereo not given), which growth is on record?
Answer: Its growth is 92% (inactive).

Question: `O=C1N/C(=N/N=C(c2ccccc2)c2ccccc2)S/C1=C\c1ccc(Br)cc1` was tested. Which growth did it give?
Answer: Its growth is 97.8% (inactive).

Question: Which growth does the source give for `CCN=c1sc2c(n1NC(=O)c1cc3ccc1CCc1ccc(cc1)CC3)C(=O)c1ccccc1C2=O` here?
Answer: Its growth is -68.1% (active).

Question: How did the growth turn out when `COc1cc2cc(Oc3ccc(NC(=O)Nc4ccc(F)c(C(F)(F)F)c4)cc3)c(C)nc2cc1OCCN1CCCCC1` was run?
Answer: The growth was -71.5% (active).

Question: `O=C(c1ccccc1)[C@@H](c1ccccc1)[C@]1(O)C(=O)Nc2ccccc21` was tested. Which growth did it give?
Answer: Its growth is 100% (inactive).

Question: `C/C(=N\NC(=O)c1ccc(C(C)(C)C)cc1)c1ccc(O)cc1O` was tested. Which growth did it give?
Answer: Its growth is 16.5% (inactive).

Question: How did the growth turn out when `CC(C)n1cc(C2=C(c3cccc4ccccc34)C(=O)NC2=O)c2cc(Br)ccc21` was run?
Answer: The growth was 43.1% (inactive).

Question: Which growth does the source give for `Cc1ccc(C(F)(F)F)cc1N1CCN(C(=O)[C@H]2C[C@H]2c2ccc(C(F)(F)F)nc2)CC1` here?
Answer: Its growth is 93.2% (inactive).

Question: With `O=c1c2cccc3c(N4CCOCC4)ccc(c32)c2nc3ccccc3n12` as the compound, how does the growth read?
Answer: Its growth is 81% (inactive).

Question: `CCOC(=O)CC1CSC(N/N=C(/C)c2cccc(C(F)(F)F)c2)=N1` (stereo not given) was tested. Which growth did it give?
Answer: The growth was 93.8% (inactive).

Question: For `Cc1c(C(=O)C(SC(=S)N2CCOCC2)SC(=S)N2CCOCC2)nnn1-c1ccc([N+](=O)[O-])cc1`, which growth is on record?
Answer: Its growth is 89.3% (inactive).

Question: How did the growth turn out when `Cc1c2cnccc2c(C)c2c1c1cc(C(=O)O)ccc1n2C` was run?
Answer: The growth was 1.03% (active).

Question: How did the growth turn out when `Cc1ccccc1NC(=O)c1sc2nc3c(cc2c1N)CCCC3` was run?
Answer: Its growth is 25% (inactive).

Question: How did the growth turn out when `CCCc1cc(CCC)n2nc(N)nc2n1` was run?
Answer: Its growth is 107% (inactive).

Question: `CC1=C([Se]CC(OC(=O)[C@@H](CO)NC(=O)OC(C)(C)C)C(=O)NCCCCCC(=O)OCc2ccccc2)C(=O)c2ccccc2C1=O` (stereo not given in full) was tested. Which growth did it give?
Answer: The growth was -45.8% (active).

Question: With `C=C(c1ccc(C(=O)O)c(F)c1)c1cc2c(cc1C)C(C)(C)C=CC2(C)C` as the compound, how does the growth read?
Answer: Its growth is 79.3% (inactive).

Question: For `CCc1ccc(Cc2cnc(NC(=O)c3cc(C)oc3C)s2)cc1`, which growth is on record?
Answer: Its growth is 24.3% (inactive).

Question: For `O=C(O)c1cc2ccccc2s1`, which growth is on record?
Answer: Its growth is 106% (inactive).

Question: Which growth does the source give for `CC/C(=C(/c1ccc(Cl)cc1)c1ccc(OCCCN(C)C)cc1)c1ccc(OC)cc1` here?
Answer: Its growth is 12.8% (inactive).

Question: How did the growth turn out when `Cn1nc(-c2ccc(Cl)cc2)nc2c(=O)n(C)c(=O)nc1-2` was run?
Answer: The growth was -67.5% (active).

Question: For `O=C(/C=C/c1ccco1)Nc1ncc(Cc2ccc(F)cc2)s1`, which growth is on record?
Answer: Its growth is 15.3% (inactive).

Question: With `CN1CCN(CC(=O)N(C)c2ccc(N=C(c3ccccc3)c3c(O)[nH]c4ccc([N+](=O)[O-])cc34)cc2)CC1` as the compound, how does the growth read?
Answer: Its growth is 56.8% (inactive).

Question: `COc1ccc(C2=C/C(=C\c3ccccc3O)C(=O)N2Cc2ccccc2)cc1` was tested. Which growth did it give?
Answer: The growth was 67.6% (inactive).

Question: Which growth does the source give for `CN1CCN(CCCNC(=O)c2c3c(n4ccccc24)C(=O)c2ncccc2C3=O)CC1` here?
Answer: Its growth is 4.07% (active).

Question: How did the growth turn out when `COc1ccc(/C=C/C(=O)c2ccc(-n3cc(CN4CCN(c5cc6c(cc5F)c(=O)c(C(=O)O)cn6C5CC5)CC4)nn3)cc2)cc1` was run?
Answer: The growth was 80.6% (inactive).

Question: `CCN1C(=O)N(CC)C2C1NN=c1s/c(=C3\C(=O)N(C)c4ccccc43)c(=O)n12` (stereo not given) was tested. Which growth did it give?
Answer: The growth was 22.2% (inactive).

Question: Which growth does the source give for `C#CCOc1ccc(C2=NN(C)C3N=C(Cl)c4ncn(C)c4N23)cc1OCC#C` (stereo not given) here?
Answer: The growth was 92.1% (inactive).

Question: How did the growth turn out when `O=C(CSc1nnc(-c2ccc(Cl)c(Cl)c2)n1-c1ccccc1)Nc1ccc(C(=O)/C=C/c2ccc(Cl)cc2)cc1` was run?
Answer: The growth was 92.3% (inactive).

Question: For `Cc1cc2nc(C(Cl)Cl)nc(-c3ccccc3)n2n1`, which growth is on record?
Answer: Its growth is 41.2% (inactive).

Question: How did the growth turn out when `CC(C)(C)n1cc(-c2ccnc(NCCNS(=O)(=O)c3ccc(C(F)(F)F)cc3)c2)c(-c2ccccc2)n1` was run?
Answer: The growth was 75.6% (inactive).

Question: `O=[N+]([O-])c1ccc(N/N=C\c2cc(Cl)ccc2O)nc1` was tested. Which growth did it give?
Answer: Its growth is 26% (inactive).

Question: How did the growth turn out when `C=CCn1c(SCC(=O)Nc2ccc(C(=O)/C=C/c3ccc(Cl)cc3)cc2)nnc1-c1ccccc1` was run?
Answer: Its growth is 87.7% (inactive).

Question: Which growth does the source give for `CN1CCN(c2ccc(Nc3ncc4[nH]c(=O)n(Cc5ccccc5N)c4n3)cc2)CC1` here?
Answer: Its growth is 106% (inactive).

Question: For `CCOC(=O)c1c(Nc2nc3ccccc3s2)sc2c1CCC(=O)C2`, which growth is on record?
Answer: The growth was 45.1% (inactive).

Question: With `O=c1cc(-c2nccc3c2[nH]c2ccccc23)c2cc(Cl)ccc2o1` as the compound, how does the growth read?
Answer: Its growth is 24.3% (inactive).

Question: Which growth does the source give for `CSc1nc(N)c2c(n1)NC(c1ccccc1)C1CCc3ccccc3C1=N2` (stereo not given) here?
Answer: The growth was 46.8% (inactive).

From PubChem BioAssay (NCI)
